# Data published in the supplement of paper PMC10981050.
# Where “and” joins values, the source holds several entries; their conditions need not be identical. Equal values may be shown once. Where a name gives a salt, the structure may show the parent alone.
# What was measured:
# Experiment in all cases: cell viability relative to vehicle control; higher = less cytotoxic
# Conditions in all cases: 10 µM
# K562 = tested on: K562
# Procedure, shortened: (§1)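 After removal of identity-inconsistent compounds, the Selleck bioactive, kinase and epigenetic probe libraries were screened on CRISPR-edited mutant clones and isogenic wild-type clones of four leukaemia lines. Plates were 384-well, each well holding 2000 cells in 50 µL medium and receiving a single 10 µM acoustically dispensed dose. CellTiter-Glo luminescence was read 48 h later, after the supernatant was taken off. Genedata Screener was used to express viability as percent of the on-plate vehicle control.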
# MARIMO = tested on: MARIMO
# Procedure, shortened: as §1
# MOLM14 = tested on: MOLM14
# Procedure, shortened: as §1
# OCI-AML2 = tested on: OCI-AML2
# Procedure, shortened: as §1
Compound,cell viability (K562; SRSF2 genotype: SRSF2 P95H/wt),cell viability (K562; SRSF2 genotype: SRSF2 wt/wt) [%],cell viability (MARIMO; SRSF2 genotype: SRSF2 P95H/wt) [%],cell viability (MARIMO; SRSF2 genotype: SRSF2 wt/wt) [%],cell viability (MOLM14; SRSF2 genotype: SRSF2 P95H/wt) [%],cell viability (MOLM14; SRSF2 genotype: SRSF2 wt/wt) [%],cell viability (OCI-AML2; SRSF2 genotype: P95H/wt) [%],cell viability (OCI-AML2; SRSF2 genotype: wt/wt) [%]
COc1ccc(S(=O)(=O)Nc2cc(-c3c(O)ccc4ccccc34)c(O)c3ccccc23)cc1,7.52% and 4.96%,34.5,0.33,0.36,0.32,0.34,0.37,0.35
O=CCc1ccccc1 [Phenylacetaldehyde],99.4% and 97.2%,92.8,97.5,95.2,107,97.2,99.5,93.5
CCC(CC)CC1(C(=O)Nc2ccccc2SC(=O)C(C)C)CCCCC1,94.6% and 96.2%,103,96,97.5,90.1,95.5,83.2,85.5
COc1ccc2[nH]cc(/C=C3\C(=O)Nc4ccc(NC(=O)CCN5CCCCC5)cc43)c2c1,7.59% and 11%,8.26,37.9,33.6,0.75,0.77,0.4,0.72
C[C@H](CC[C@@]1(O)O[C@H]2C[C@H]3[C@@H]4CC=C5C[C@@H](O[C@@H]6O[C@H](CO)[C@@H](O[C@@H]7O[C@@H](C)[C@H](O)[C@@H](O)[C@H]7O)[C@H](O)[C@H]6O[C@@H]6O[C@@H](C)[C@H](O)[C@@H](O)[C@H]6O)CC[C@]5(C)[C@H]4CC[C@]3(C)[C@H]2[C@@H]1C)CO[C@@H]1O[C@H](CO)[C@@H](O)[C@H](O)[C@H]1O [Protodioscin],0.86% and 0.6%,3.02,0.64,0.77,0.49,0.55,0.74,0.5
Oc1cc(CNC(=S)/C=C/c2cc(O)c(O)c(Br)c2)cc(O)c1O,20.1% and 32.5%,23.6,16.6,23.2,14.3,5.87,28.1,26.9
O=c1cc(N2CCOCC2)oc2c(-c3cccc4c3sc3ccccc34)cccc12,89.7% and 97.5%,88.3,93,87.3,60.5,51.9,52.5,66.4
O=C1c2c(O)cccc2C([C@@H]2O[C@H](CO)[C@@H](O)[C@H](O)[C@H]2O)c2cc(CO)cc(O)c21 (some centres not stated) [Aloin (Barbaloin)],105% and 104%,98.5,105,102,109,104,98.1,102
CC1CCC2(OC1)OC1CC3C4CCC5CC(OC6OC(CO)C(O)C(O)C6OC6OC(CO)C(O)C(O)C6O)CCC5(C)C4CCC3(C)C1C2C (configuration not stated) [Timosaponin A3],7.72% and 10%,28.3,3.39,3.93,1.66,0.73,0.43,0.73
COc1cccc2c1c(O)c(C(=O)N(C)c1ccc(C(F)(F)F)cc1)c(=O)n2C [Tasquinimod],108% and 106%,99.1,109,116,106,106,101,110
C[C@H]1[C@H](C)CC[C@]2(C(=O)O[C@@H]3O[C@H](CO[C@@H]4O[C@H](CO)[C@@H](O[C@@H]5O[C@H](C)[C@H](O)[C@@H](O)[C@H]5O)[C@H](O)[C@H]4O)[C@@H](O)[C@H](O)[C@H]3O)CC[C@]3(C)C(=CC[C@@H]4[C@@]5(C)C[C@@H](O)[C@H](O)[C@@](C)(CO)[C@@H]5CC[C@]43C)[C@H]12 [Asiaticoside],102% and 105%,101,103,99.2,103,103,98.7,106
COC(=O)Nc1nc2cc(C(=O)c3cccs3)ccc2[nH]1 [Nocodazole],12.2% and 32.6%,34.7,7.65,8.94,1.15,3.4,5.25,7.85
"CC(C)C12CCC(C)(CC1)O2 [1,4-Cineole]",104% and 101%,104,103,103,105,110,99.4,97.7
C=C1[C@H](OC(=O)/C=C(\C)CC)C[C@@H](C(C)C)[C@@H]2[C@@H]([C@@H](C)OC(C)=O)C(=O)C[C@@H]12 [Tussilagone],83% and 91.6%,89.5,57,53.2,64.5,71.3,56.6,77.6
CC(=O)c1ccc2c(c1)c1cc(C(C)=O)ccc1n2CCNC(C)C,5.79% and 17.9%,9.91,5.2,2.54,2.29,0.66,4.6,20.6
Cc1ccc(S(=O)(=O)Cc2nc(-c3ccc(C(=O)NCc4cccnc4)cc3)oc2C)cc1,30% and 20.2%,26,21.2,37.2,12.1,2,5.44,5.6
COc1cc2nccc(Oc3ccc(NC(=O)C4(C(=O)Nc5ccc(F)cc5)CC4)cc3)c2cc1OC [Cabozantinib malate],21% and 29.7%,23.6,67.3,87.3,6.23,7.8,23.3,27.8
Cc1cc(SCc2sc(-c3ccc(C(F)(F)F)cc3)nc2C)ccc1OCC(=O)O,102% and 95.2%,96.7,92,103,87.6,97.3,90.4,95.4
CNCc1cc(-c2ccccc2F)n(S(=O)(=O)c2cccnc2)c1 [Vonoprazan Fumarate (TAK-438)],94.5% and 98%,94.2,85.5,89.8,93,91.3,97.1,85.7
FC(F)c1nc2ccccc2n1-c1nc(N2CCOCC2)nc(N2CCOCC2)n1,71.3% and 77.2%,70,49.4,43.4,32,32.9,13.8,27.2

Compound,cell viability (K562; SRSF2 genotype: SRSF2 P95H/wt),cell viability (K562; SRSF2 genotype: SRSF2 wt/wt) [%],cell viability (MARIMO; SRSF2 genotype: SRSF2 P95H/wt) [%],cell viability (MARIMO; SRSF2 genotype: SRSF2 wt/wt) [%],cell viability (MOLM14; SRSF2 genotype: SRSF2 P95H/wt) [%],cell viability (MOLM14; SRSF2 genotype: SRSF2 wt/wt) [%],cell viability (OCI-AML2; SRSF2 genotype: P95H/wt) [%],cell viability (OCI-AML2; SRSF2 genotype: wt/wt) [%]
C[C@H](CCC(=O)O)[C@H]1CC[C@H]2[C@@H]3[C@H](O)C[C@@H]4C[C@H](O)CC[C@]4(C)[C@H]3CC[C@]12C [Chenodeoxycholic acid],97.4% and 101%,99.7,104,108,100,101,98.4,106
CCN(CC)Cc1cc(Nc2ccnc3cc(Cl)ccc23)ccc1O [Amodiaquine hydrochloride],80.3% and 76.8%,74,61,67.4,40.2,31.1,39,33.4
O=C(/C=C/c1ccc(O)cc1)C1=C(O)[C@](O)([C@@H]2O[C@H](CO)[C@@H](O)[C@H](O)[C@H]2O)C(O)=C(/C=C2/C(=O)C(C(=O)/C=C/c3ccc(O)cc3)=C(O)[C@@](O)([C@@H]3O[C@H](CO)[C@@H](O)[C@H](O)[C@H]3O)C2=O)C1=O [Safflower Yellow],97.2% and 89.1%,90.4,91.5,98.8,90.4,94.9,97.7,90.5
CC(C)c1ccccc1Cc1cc(C(=O)Nc2ccc(S(=O)(=O)c3ccccc3C(C)(C)C)cc2)c(O)c(O)c1O,8.56% and 5.5%,7.92,17.6,18.2,4.45,1.48,2.91,8.83
O=C(O)c1ccc(N2C(=O)C(=Cc3ccc(-c4ccc([N+](=O)[O-])cc4)o3)C=C2c2ccccc2)cc1,86.8% and 85.4%,84.5,104,108,82.2,94,97.9,98.2
CCOC(=O)OC(C)OC1=C(C(=O)Nc2ccccn2)N(C)S(=O)(=O)c2ccccc21 (configuration not stated) [Ampiroxicam],96.8% and 104%,92.4,101,95.9,93,95.9,104,96
COc1cc(C=O)cc(OC)c1O [Syringaldehyde],110% and 99.8%,96,102,112,99.2,105,94.8,114
"CC(=O)C1=C(O)C=C2Oc3c(C(C)=O)c(O)c(C)c(O)c3C2(C)C1=O (single isomer, unassigned; (+)) [(+)-Usniacin (D-Usnic acid)]",98.5% and 99.9%,97.7,95.4,106,95,99,90.8,98.9
O=C(O)COc1ccc(Br)cc1C=C1SC(=S)N(Cc2cccnc2)C1=O [Skp2 inhibitor C1 (SKPin C1)],34.9% and 35.5%,35.5,18.9,18.6,5.39,2.44,3.65,9.12
CC(=O)c1cc2c(o1)C(=O)c1ccccc1C2=O [Napabucasin],0.4% and 0.37%,0.39,3.59,2.73,0.37,0.39,0.4,0.39
COc1ccc2[nH]c([S+]([O-])Cc3ncc(C)c(OC)c3C)nc2c1 (configuration not stated) [Omeprazole (Prilosec)],97.3% and 91.5%,95.6,92.8,98.5,94.9,95.8,98,100
C[C@@]12CC[C@@H]3[C@@](CC[C@H]4[C@@]3(C)CCC[C@@]4(C)C(=O)O)(CC1=O)C2 [Iso-Steviol],100% and 92.9%,96.7,99.4,107,95,94.7,88.3,101
CCC[C@H](N[C@H]1CCc2cc(F)cc(F)c2C1)C(=O)Nc1cn(C(C)(C)CNCC(C)(C)C)cn1,78% and 88.1%,88.7,74.3,86.2,78,88.8,73.3,72.3
Cc1ccc(-c2c(-c3nn(C)c4ncnc(N5CC[C@H](N6CCCCC6)C5)c34)cnn2C)cc1,92.8% and 98%,105,96.5,98.5,95.1,101,103,102
N#Cc1c(N)nc(NC2CC2)nc1N [Dicyclanil],96.3% and 102%,105,94.5,105,104,102,107,99.9
Oc1ccc([C@H]2COc3cc(O)ccc3C2)cc1 [Equol],90.4% and 101%,103,99.9,104,95.2,104,92,88.4
COc1cc2c(cc1OC)-c1cc3ccc4c(c3c[n+]1CC2)OCO4 [Epiberberine],84.1% and 89.4%,85.8,98.2,98.2,94.8,86.9,86.4,89.3
COc1c(-c2ccc3cc(NS(C)(=O)=O)ccc3c2)cc(-n2ccc(=O)[nH]c2=O)cc1C(C)(C)C [S5402 Dasabuvir(ABT-333).cdx],84% and 86.8%,80.6,82,89.6,88.3,97.3,90.5,90.5
CCO[C@@H]1OC(=O)C[C@@H]1NC(=O)[C@@H]1CCCN1C(=O)[C@@H](NC(=O)c1ccc(N)c(Cl)c1)C(C)(C)C [Belnacasan (VX-765)],99.5% and 102%,94,95.2,104,97.7,98.1,103,104
